# Measured values reported in a collection of fitness landscapes (doi:10.1126/science.1257360).
# The full ranking holds about 140,000 sequences; the median of “enrichment ratio after two sorts for PhoP signalling” is about 0, and the highest 2% start at about 11. The sample as a whole holds a higher share of the highest values than the screen did.
# B1: PhoQ; a variant is named by its letters at X, in order, P23837 (parent)
# chain: MKKLLRLFFPLSLRVRFLLATAAVVLVLSLAYGMVALIGYSVSFDKTTFRLLRGESNLFYTLAKWENNKLHVELPENIDKQSPTMTLIYDENGQLLWAQRDVPWLMKMIQPDWLKSNGFHEIEADVNDTSLLLSGDHSIQQQLQEVREDDDDAEMTHSVAVNVYPATSRMPKLTIVVVDTIPVELKSSYMVWSWFIYVLSANLLLVIPLLWVAAWWSLRPIEALAKEVRELEEHNRELLNPATTRELTSLVRNLNRLLKSERERYDKYRTTLTDLTHSLKTPLXXLQXXLRSLRSEKMSVSDAEPVMLEQISRISQQIGYYLHRASMRGGTLLSRELHPVAPLLDNLTSALNKVYQRKGVNISLDISPEISFVGEQNDFVEVMGNVLDNACKYCLEFVEISARQTDEHLYIVVEDDGPGIPLSKREVIFDRGQRVDTLRPGQGVGLAVAREITEQYEGKIVAGESMLGGARMEVIFGRQHSAPKDE
# Variants of: B1
# Test: enrichment ratio after two sorts for PhoP signalling (ratio (wild type AVST 3.29)); higher = more functional
# Conditions: with PhoP (E. coli)
row,Variant,enrichment ratio
1,TANR,≤ 0.25
2,ASAD,≤ 0.25
3,ASYY,≤ 0.25
4,ASAS,15.3
5,ASAG,7.21
6,ASAI,13.2
7,KSAA,≤ 0.25
8,ASRY,≤ 0.25
9,ASAA,13.4
10,ASAT,10.1
11,IFDK,≤ 0.25
12,WHPD,≤ 0.25
13,CLCS,≤ 0.25
14,RQQL,≤ 0.25
15,HTYY,≤ 0.25
16,QIYY,≤ 0.25
17,MTYY,0.96
18,RGYY,≤ 0.25
19,MKAY,≤ 0.25
20,STYY,≤ 0.25
21,MEAY,13
22,MKYY,≤ 0.25
23,TGYY,22.5
24,MEYY,18.8
25,QEYY,17.4

row,Variant,enrichment ratio
1,NGYY,≤ 0.25
2,MEYI,11
3,NFDN,≤ 0.25
4,RTPI,≤ 0.25
5,RQSW,≤ 0.25
6,IMCF,≤ 0.25
7,EDGY,≤ 0.25
8,SVMR,12.6
9,SVTR,8.52
10,SVSR,6.38
11,SVHQ,≤ 0.25
12,SVSQ,13.4
13,SVSF,12.6
14,SVAE,13.4
15,SVGR,1.46
16,KFAE,≤ 0.25
17,SVAV,7.92
18,SVHP,≤ 0.25
19,SVHF,≤ 0.25
20,WQKA,≤ 0.25
21,ARFL,≤ 0.25
22,KVIR,≤ 0.25
23,ADCI,≤ 0.25
24,PPMF,≤ 0.25
25,RIFK,1.58

row,Variant,enrichment ratio
1,NEIH,≤ 0.25
2,TNDC,≤ 0.25
3,MKCG,≤ 0.25
4,SVTM,14.7
5,SVHG,≤ 0.25
6,SVPA,≤ 0.25
7,SVLY,0.677
8,SVVA,1.32
9,SVTK,11.9
10,SVTI,12
11,SVWM,≤ 0.25
12,SVTG,13.5
13,SVVG,6.29
14,SVTS,7.51
15,SVPM,7.47
16,GRAK,≤ 0.25
17,PILY,≤ 0.25
18,EHER,≤ 0.25
19,QSNR,≤ 0.25
20,PYGV,≤ 0.25
21,SGYP,≤ 0.25
22,IIGH,≤ 0.25
23,RDSD,≤ 0.25
24,KFAH,≤ 0.25
25,SVTC,3.84

row,Variant,enrichment ratio
1,NVAH,≤ 0.25
2,SVWR,≤ 0.25
3,SVAH,12.7
4,KFSG,≤ 0.25
5,SVSG,13.4
6,SVMH,22.9
7,NVCC,≤ 0.25
8,SDSG,0.62
9,SVMG,5.71
10,SVCC,16.1
11,RVAP,≤ 0.25
12,WQNE,≤ 0.25
13,LLNR,≤ 0.25
14,TAVV,1.05
15,ARNK,≤ 0.25
16,QMLS,≤ 0.25
17,SVSH,10.5
18,SVCS,8.61
19,SVTH,11.9
20,SVNH,3.33
21,SVPI,5.93
22,SVCG,13.3
23,SVSK,12.7
24,LCNG,≤ 0.25
25,SVNG,12.5

row,Variant,enrichment ratio
1,SVCI,10.4
2,SVWI,≤ 0.25
3,PVNG,≤ 0.25
4,KLIS,≤ 0.25
5,NRHS,≤ 0.25
6,GGDF,≤ 0.25
7,FHQD,≤ 0.25
8,IWVM,≤ 0.25
9,HEVP,≤ 0.25
10,SQSF,7.01
11,KFCH,≤ 0.25
12,SVMQ,15.2
13,SVMS,8.47
14,SVMV,9.33
15,SVCF,4.45
16,SLSF,11.7
17,SVCH,12.5
18,SRSF,≤ 0.25
19,MQII,≤ 0.25
20,RDEG,≤ 0.25
21,FSHY,≤ 0.25
22,TALR,3.62
23,HPIF,≤ 0.25
24,AHVH,≤ 0.25
25,KSVH,≤ 0.25

row,Variant,enrichment ratio
1,WIVH,≤ 0.25
2,TEVH,16.3
3,TSCS,14.7
4,QEVH,≤ 0.25
5,AIVH,15
6,KSCS,≤ 0.25
7,LCVH,≤ 0.25
8,MEVH,1.05
9,TSVH,11.7
10,TSCK,3.25
11,VGWK,≤ 0.25
12,ATFQ,2.02
13,FKND,≤ 0.25
14,AFSM,0.932
15,RMFW,≤ 0.25
16,TSCV,17.3
17,KSCI,≤ 0.25
18,KYVH,≤ 0.25
19,FSCV,9.84
20,YSCV,15.6
21,STVH,8.82
22,TSCE,8.23
23,YSCI,2.62
24,KSCV,≤ 0.25
25,YRCV,≤ 0.25

row,Variant,enrichment ratio
1,TSCI,14.8
2,SSVH,14.4
3,TRVP,≤ 0.25
4,GWST,≤ 0.25
5,PYLQ,≤ 0.25
6,FLFH,≤ 0.25
7,RFWY,≤ 0.25
8,LSFF,0.737
9,MSSN,≤ 0.25
10,RYDM,≤ 0.25
11,PWRP,≤ 0.25
12,AMPS,≤ 0.25
13,SLVH,2.06
14,KSCT,≤ 0.25
15,SEVH,17.3
16,FSCT,≤ 0.25
17,NSCA,≤ 0.25
18,NSCQ,≤ 0.25
19,TSCA,15.2
20,TSCT,18.9
21,KSCA,≤ 0.25
22,TSCQ,21.3
23,SRVH,≤ 0.25
24,KSCQ,≤ 0.25
25,AGPW,≤ 0.25

row,Variant,enrichment ratio
1,MEVW,≤ 0.25
2,DAWH,≤ 0.25
3,VVRK,≤ 0.25
4,EQCP,≤ 0.25
5,QPNQ,≤ 0.25
6,MFMV,≤ 0.25
7,FTNT,≤ 0.25
8,TGEC,1.95
9,SFRM,≤ 0.25
10,FVEG,≤ 0.25
11,FWMV,≤ 0.25
12,MDAY,≤ 0.25
13,NVLK,≤ 0.25
14,FDAN,≤ 0.25
15,MAAN,14.7
16,MCVN,≤ 0.25
17,MCAT,4.13
18,MCAN,22.5
19,MEAT,17.9
20,MAQN,≤ 0.25
21,MCNL,≤ 0.25
22,MCDN,≤ 0.25
23,MKAT,≤ 0.25
24,MCWN,16.1
25,MMWN,≤ 0.25
